Screening results deposited in PubChem BioAssay by National Center for Advancing Translational Sciences (NCATS).
Hits are enriched below; roughly 15% of the tested compounds scored in any of these assays.
TDP1 cell noCPT – qHTS for Inhibitors of human tyrosyl-DNA phosphodiesterase 1 (TDP1): qHTS in cells in absence of CPT; DT40 Tdp1-/- hTDP1 cells, no CPT, ATP luminescence, 48 h; Potency, µM (titrated, usually from 46.2 µM), for inactives: at the highest dose activity change, negative = growth inhibition, most hits filed as inhibitors; AID 686978, 2013; 420,000 compounds, 15% hits; further: nearly all actives have a fitted effect of over 55% in size
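Cells were dispensed at 400 per well, compounds added by pin tool, plates incubated ≥48 hr at 37 °C, then CellTiter-Glo added for 30 min at room temperature before luminescence reading. Line: DT40 Tdp1-/- complemented with hTDP1; camptothecin omitted.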
ALOX12 inh – ALOX12 (human) lipoxygenase inhibition | Potency, µM (top dose mostly 108 µM), inactives show at the highest dose activity change, negative = inhibition, most hits filed as inhibitors | P18054 | AID 1671190 | purified 12hLO, xylenol orange hydroperoxide absorbance | 580,000 compounds, 1.1% hits
Target sequence (P18054 whole entry, looked up): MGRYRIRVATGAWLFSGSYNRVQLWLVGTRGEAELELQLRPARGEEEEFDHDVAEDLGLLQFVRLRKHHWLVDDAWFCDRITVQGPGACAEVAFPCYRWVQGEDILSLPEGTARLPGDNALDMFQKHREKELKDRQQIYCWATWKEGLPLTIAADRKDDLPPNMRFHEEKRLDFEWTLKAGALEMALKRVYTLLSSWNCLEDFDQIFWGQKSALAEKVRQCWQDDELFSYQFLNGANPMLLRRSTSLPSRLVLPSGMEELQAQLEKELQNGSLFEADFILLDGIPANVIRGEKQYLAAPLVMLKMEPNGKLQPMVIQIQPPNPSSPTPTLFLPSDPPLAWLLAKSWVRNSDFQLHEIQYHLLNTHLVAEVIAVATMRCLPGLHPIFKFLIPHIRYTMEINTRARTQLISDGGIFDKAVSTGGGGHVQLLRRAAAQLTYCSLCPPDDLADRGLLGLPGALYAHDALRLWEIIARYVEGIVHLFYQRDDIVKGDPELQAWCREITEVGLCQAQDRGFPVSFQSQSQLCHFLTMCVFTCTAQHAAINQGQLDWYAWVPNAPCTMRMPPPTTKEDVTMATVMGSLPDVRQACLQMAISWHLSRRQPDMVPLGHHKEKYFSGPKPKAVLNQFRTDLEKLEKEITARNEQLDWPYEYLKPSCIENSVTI
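Purified human 12hLO (150 nM final) in 25 mM Hepes, 0.01% Triton X-100, pH 7.0 was preincubated 15 min at room temperature with compound. Then 40 uM arachidonic acid was added, 30 min. Hydroperoxide was read by Fe-XO absorbance ratio 573/405 nm.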
ELG1 DNA repair – ELG1-dependent DNA repair inhibition; HEK293T ELG1-luciferase reporter, luminescence, 16 h; DNA damage induced by 5-fluorouridine; Potency, µM (highest dose often 46.1 µM), for inactives: at the highest dose activity change, negative = inhibition, hits mostly inhibitors; 330,000 compounds, 2.3% hits; further: nearly all actives have a fitted effect of over 55% in size
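HEK293T cells expressing luciferase-tagged ELG1 (2,000/well) received 5-Fluorouridine plus compound or DMSO for 16 hr at 37 °C. Luciferase was read by ONE-Glo luminescence after 30 min at room temperature.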
VP16 counter – inhibits Gal4-VP16 luciferase reporter, ROR gamma counter-screen; Potency, µM (top dose mostly 53.6 µM), without a hit: top-dose activity, negative = inhibition, usual class: inhibitors; AID 2546; 310,000 compounds, 3.5% hits; Drosophila S2 Gal4-VP16 UAS-luciferase, luminescence, 20 h;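 further: Gal4-VP16 expression switched on by copper sulfate through the metallothionein promoter; nearly all actives have a fitted effect of over 50% in size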
RORgamma inh – inhibitors of mouse ROR gamma transcriptional activity; P51450; Drosophila S2 Gal4-RORgamma UAS-luciferase reporter, 20 h; Potency, µM (top dose mostly 53.6 µM), for the others: at the highest dose activity change, negative = inhibition, hits mostly inhibitors; 310,000 compounds, 5.4% hits; further: nearly all actives have a fitted effect of over 60% in size
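Compounds are pin-transferred onto Drosophila Schneider cells expressing a copper-inducible Gal4–ROR gamma transactivation domain fusion. After 1 hr, copper sulfate is added to 700 uM final; luciferase is read 20 hr later.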
DT40 TDP1 CPT – DT40-hTDP1 cell growth loss with CPT; chicken DT40 Tdp1-/-;hTDP1 cells + 20 nM CPT, ATP luminescence, 48 h; 420,000 compounds, 12% hits; Potency, µM (titrated, usually from 46.2 µM), without a hit: at the highest dose activity change, negative = growth inhibition, most hits filed as inhibitors; further: nearly all actives have a fitted effect of over 55% in size
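Cell growth measured by CellTiter-Glo luminescence after a minimum 48 h, 37 C compound exposure with 20 nM CPT in Tdp1-knockout DT40 cells stably expressing hTDP1, seeded 400/well; qHTS titration format.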
* = called active by the depositor; ? = inconclusive; · = no result shown; [ ] = another dose, or the depositor's remark. The call rests on the fitted dose curve; in most records, active means well fitted curve in the direction sought with a large enough effect; inconclusive means small, poorly fitted or top-dose-only effect, or another doubt; inactive means no such curve, though single readings can be large; an effect the other way counts as inactive or inconclusive. On the % scale 0 is the no-effect control and ±100 the full control effect; potency means the concentration at half of the fitted maximal effect.

SMILES | TDP1 cell noCPT | ALOX12 inh | ELG1 DNA repair | VP16 counter | RORgamma inh | DT40 TDP1 CPT
COc1ccc(-c2oc3ccccc3c(=O)c2O)cc1OC | -28.9% | · | · | ? | 6.31µM* | -28.0%
CCOc1ccc(S(=O)(=O)N2CCN(C(C(=O)O)c3c[nH]c4ccccc34)CC2)cc1 (configuration not stated) | · | -4.2% | · | · | · | ·
C#Cc1cccc(NC(=O)C(C)OCC)c1 (configuration not stated) | · | 0.3% | · | · | · | ·
COc1cc(OC)c(-n2nnc(-c3nc(-c4ccc(C)cc4)no3)c2C)cc1Cl | · | -15.3% | · | · | · | ·
O=C(NCc1ccccc1)C(c1ccc(-c2ccccc2)cc1)N1CCN(c2ccccc2F)CC1 (configuration not stated) | ? | 12.8% | · | · | · | 18.4µM*
Cc1ccc(C)c(OCCn2cc(C(=O)C(F)(F)F)c3cc(Br)ccc32)c1 | · | 33.0% | · | · | · | ·
CC(C)C(N)c1csc(Nc2ccc(C(F)(F)F)cn2)n1 (configuration not stated) | ? | 0.0% | · | · | · | 20.6µM*
N#Cc1cccc(CN2CCN(c3nccc(Cl)n3)C(=O)C2)c1 | · | 20.5%[176 µM] | · | · | · | ·
CNc1n[nH]c(=S)s1 | -9.7% | 22.4µM* | -1.3% | -0.6% | -15.2% | 4.6%
Cc1ccc(NC(=O)Cc2coc3ccc(C(C)C)cc23)cc1Cl | 29.1µM* | -21.7% | · | · | · | ?
CN(C)c1ccc(/C=N/NC(=O)CN(c2ccccc2Cl)S(C)(=O)=O)cc1Br | ? | -10.0% | 10.3µM* | ? | -8.8% | ?
Cc1ccc(S(=O)(=O)N2CCC(=O)N([C@H](COCc3cccc(C)c3)C(C)C)CC2)cc1 | ? | -29.2% | · | · | · | ?
CC1(C)OC(c2ccccc2O)OC1(C)C | · | 75.4% | · | · | · | ·
O=C(N[C@@H]1C/C=C\C[C@H](CC(=O)N(CCO)Cc2ccccc2)C(=O)N[C@@H](Cc2ccccc2)COC1=O)OCC1c2ccccc2-c2ccccc21 | 16.4µM* | 0.3% | 0.6% | · | · | 16.4µM*
CC(NC(=O)C1CCCC1)C1CCCO1 (configuration not stated) | · | 8.8% | · | · | · | ·
CC[C@H]1OC(=O)[C@H](C)[C@@H](O[C@H]2C[C@@](C)(OC)[C@@H](O)[C@H](C)O2)[C@H](C)[C@@H](O[C@@H]2O[C@H](C)C[C@H](N(C)C)[C@@H]2O)[C@](C)(OC)C[C@@H](C)C(=O)[C@H](C)[C@@H](O)[C@]1(C)O | · | -8.7%[57.4 µM] | · | · | · | ·
O=C(CSc1ncccn1)Nc1ccc(Cl)c(S(=O)(=O)N2CCOCC2)c1 | -22.5% | -2.6% | -4.5% | · | · | -4.5%
COc1cc(C(=O)Nc2ccc3oc(=O)ccc3c2)ccc1C | · | -8.4% | · | · | · | ·
CCCCn1c(=O)c2c(nc(Br)n2Cc2ccccc2)n(C)c1=O | · | 6.4% | · | · | · | ·
COc1cc(C(=O)N2CCN(c3ccc(C)cc3C)CC2)cc(OC)c1OC | 3.66µM* | 263.7% | ? | -3.1% | -17.6% | 2.91µM*
O=C(NC(=S)N1CCN(c2ccc(Cl)cc2[N+](=O)[O-])CC1)c1cccs1 | 20.6µM* | · | 11.5% | · | 0.282µM* | 9.2µM*
Cc1ccccc1CN(C)CC(=O)NC(=O)NCC(F)(F)F | · | -2.3% | · | · | · | ·
CCOc1ccc(OCc2ccc(C(=O)NCc3ccncc3)o2)cc1 | -29.7% | -2.3% | 0.2% | 17.4% | 43.5% | 16.4µM*
COc1ccc(C(=O)C/C(=C\C(=O)c2ccc(C)cc2)c2ccccc2)cc1 | 23.1µM* | 1.0% | -14.3% | ? | -23.4% | 18.4µM*
Cc1ccc(C(=O)Nc2nc(-c3ccccn3)cs2)cc1S(=O)(=O)N1CCOCC1 | 0.731µM* | 9.4% | -9.9% | · | · | 1.3µM*
SMILES | TDP1 cell noCPT | ALOX12 inh | ELG1 DNA repair | VP16 counter | RORgamma inh | DT40 TDP1 CPT
O=C(NCCc1ccccc1)c1ccc2c(c1)S(=O)(=O)c1ccccc1C2=O | 13µM* | -4.6% | · | · | · | ?
CSc1ccccc1C(=O)Nc1cccc([N+](=O)[O-])c1C | -3.0% | 1.7% | 7.7% | -9.0% | -13.5% | -10.2%
CCOc1cc(C2SC(NC(C)=O)=NN2C(C)=O)ccc1OCc1ccccc1F (configuration not stated) | · | 24.4% | · | · | · | ·
Cc1ccc(C(=O)N/N=C/c2ccc(-c3ccccc3[N+](=O)[O-])o2)cn1 | ? | 1.9% | -13.2% | 1.2% | 18.1% | 20.6µM*
N#Cc1ccc(/C=C/C(=O)c2ccc3c(c2)OCCO3)cc1 | · | -20.0% | · | · | · | ·
OCCCNc1cc(-c2ccnc(Nc3cccc(Cl)c3)n2)ccn1 | 0.164µM* | 4.9% | 0.58µM* | 1µM* | 1.78µM* | 0.146µM*
CC(C)(C)c1ccc(-c2ccc3c(c2)S(=O)(=O)c2ccccc2C3=O)cc1 | 23.1µM* | -9.6% | · | · | · | ?
C=CCOc1ccc(C(=O)Nc2ncn[nH]2)cc1 | -23.0% | 0.0% | 22.2% | -10.7% | 11.2µM* | 1.7%
O=c1c(O)c(-c2ccc(O)cc2)oc2ccc(O)cc12 | 13.3µM* | · | · | -2.7% | ? | 13.3µM*
O=C1CC/C=C\C[C@@H](CC(=O)N(CCO)Cc2ccccc2)C(=O)NCCO1 | -11.5% | -45.0% | ? | · | · | -7.7%
O=C(NCc1ccccc1)C(c1ccc(-c2ccccc2)cc1)n1c(=O)c(-c2ccco2)nc2ccccc21 (configuration not stated) | ? | 14.1µM* | · | · | · | ?
CCOc1ccc(-n2nnnc2CNS(=O)(=O)c2ccccc2Cl)cc1 | · | -42.5% | · | · | · | ·
CCOC(=O)C1CCN(C(=O)c2ccc3c(c2)NC(=O)/C(=C\c2cccc(C)c2)S3)CC1 | 18.4µM* | -34.3% | 14.6µM* | ? | -8.5% | ?
FC(F)(F)c1nnc2c(Sc3ccccc3)nc3ccc(Cl)cc3n12 | 0.581µM* | -5.0% | -10.8% | 4.1% | -36.9% | 0.651µM*
Cc1c(CCC(=O)NCc2ccc(F)cc2)c(=O)oc2c(C)c(O)ccc12 | · | -3.2% | · | · | · | ·
